Here are results for 13 molecules from PubChem BioAssay.

Active and inactive are the calls of the source. Unless noted, the rule behind the calls is not given here.

A short description of assay [1]: resazurin metabolic signal in HepG2 cells – cell-based, resazurin fluorescence, 24 h, PK04 Diversity Set, profiling panel (AID 1172). Note: test concentration not given here. The note with it: HepG2 viability, higher = more signal.
The nature of assay [2]: budding yeast growth changes without added modifier – OD600, strain BY4716, 24 h, basal condition, primary screen (AID 1173). The note with it: S. cerevisiae BY4716 growth, OD600, 24 h; higher = more signal, called active from +8 up or from −8 down.
Assay [3] in a line: viability profiling in MM1S myeloma cells – cell-based, resazurin fluorescence, basal, 24 h, PK04 Diversity Set, profiling panel (AID 1174). Note: test concentration not given here. The note with it: higher = more signal, called active from +8 up or from −8 down.
Assay [4] addresses Dihydroorotate dehydrogenase (quinone), mitochondrial (Plasmodium falciparum (isolate 3D7)) (UniProt Q08210). In words: inhibition of P. falciparum DHODH – biochemical, C-terminal His tag, absorbance 600 nm, primary screen (AID 1175).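 Note: recombinant parasite enzyme with a five histidine tag at its C terminus; test concentration not given here.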 The conditions noted are these: PfDHODH enzyme, DCIP absorbance 600 nm; higher = more signal, called active from +8 up or from −8 down.
The nature of assay [5]: inhibition of PAO1 biofilm formation – strain PAO1, LB-PBS medium, absorbance 600 nm, primary screen (AID 1176). Note: test concentration not given here. The note with it: P. aeruginosa PAO1 growth/biofilm, A600, 12 h; higher = more signal.
Assay [6] is described as follows: growth modulation of vineyard yeast isolate – strain RM11-1a, OD600, basal, 24 h, primary screen (AID 1177).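 Note: cultures grown under basal conditions with no added stressor; test concentration not given here.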 The note with it: S. cerevisiae RM11-1a growth, OD600, 24 h; higher = more signal, called active from +8 up or from −8 down.
A short description of assay [7]: growth of efflux-deficient E. coli DRC39 – strain DRC39, OD650, 24 h, E. coli filamentation inducers, primary screen (AID 1178).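 Note: growth measured as culture turbidity by optical density at 650 nm; test concentration not given here.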 The conditions noted are these: E. coli DRC39 acrAB, higher = more signal, called active from +8 up or from −8 down.
The nature of assay [8]: growth of efflux-deficient E. coli DRC39 – strain DRC39, OD650, 48 h, E. coli filamentation inducers, primary screen (AID 1179).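 Note: screen aims at cell division blockers that make cells filament.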 The note with it: E. coli DRC39 delta-acrAB growth, higher = more signal, called active from +8 up or from −8 down.
The nature of assay [9]: viability profiling in RPMI8226 myeloma cells – cell-based, resazurin fluorescence, basal, 24 h, PK04 Diversity Set, profiling panel (AID 1180).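 Note: RPMI8826 multiple myeloma cell line at 5000 cells per well; test concentration not given here.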 The conditions noted are these: higher = more signal. A general note: Alamar Blue is a resazurin reagent that responds to reducing activity.
The target of assay [10] is E3 ubiquitin-protein ligase XIAP (Homo sapiens) (UniProt P98170). The experiment in a line: small molecules binding XIAP protein – biophysical, small-molecule microarray, fluorescence 635 nm, primary screen (AID 1181).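 Note: score merges 667 nm emission and signal to noise over triplicate slides.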 The conditions noted are these: higher = more signal.
Sequence of E3 ubiquitin-protein ligase XIAP (Homo sapiens) (P98170 whole entry, looked up): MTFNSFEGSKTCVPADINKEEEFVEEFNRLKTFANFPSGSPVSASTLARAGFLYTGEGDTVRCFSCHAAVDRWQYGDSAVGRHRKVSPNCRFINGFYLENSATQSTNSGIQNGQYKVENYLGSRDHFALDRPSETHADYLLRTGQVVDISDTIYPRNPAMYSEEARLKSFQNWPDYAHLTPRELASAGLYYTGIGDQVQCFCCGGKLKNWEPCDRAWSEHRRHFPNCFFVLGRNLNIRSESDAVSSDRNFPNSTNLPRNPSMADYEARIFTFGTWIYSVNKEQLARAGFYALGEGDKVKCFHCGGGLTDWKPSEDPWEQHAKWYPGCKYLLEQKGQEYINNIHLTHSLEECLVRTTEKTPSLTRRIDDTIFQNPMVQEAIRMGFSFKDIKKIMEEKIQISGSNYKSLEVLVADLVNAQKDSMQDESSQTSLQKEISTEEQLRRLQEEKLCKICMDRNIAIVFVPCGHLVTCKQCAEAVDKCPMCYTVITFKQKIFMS

Sequence of Dihydroorotate dehydrogenase (quinone), mitochondrial (Plasmodium falciparum (isolate 3D7)) (Q08210 whole entry, looked up): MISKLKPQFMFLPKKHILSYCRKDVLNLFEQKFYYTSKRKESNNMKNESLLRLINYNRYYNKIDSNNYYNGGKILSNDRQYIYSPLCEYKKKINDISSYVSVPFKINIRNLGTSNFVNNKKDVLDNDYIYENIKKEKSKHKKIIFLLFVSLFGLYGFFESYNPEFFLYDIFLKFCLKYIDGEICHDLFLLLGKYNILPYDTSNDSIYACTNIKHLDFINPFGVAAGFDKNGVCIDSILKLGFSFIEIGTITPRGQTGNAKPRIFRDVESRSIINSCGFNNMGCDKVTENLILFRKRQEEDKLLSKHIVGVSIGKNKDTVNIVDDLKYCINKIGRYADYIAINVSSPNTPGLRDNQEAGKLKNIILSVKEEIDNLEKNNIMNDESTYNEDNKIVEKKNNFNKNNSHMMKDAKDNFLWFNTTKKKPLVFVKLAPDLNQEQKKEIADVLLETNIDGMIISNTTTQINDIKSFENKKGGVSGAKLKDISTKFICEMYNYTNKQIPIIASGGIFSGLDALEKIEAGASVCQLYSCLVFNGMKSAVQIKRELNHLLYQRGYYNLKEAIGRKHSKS

For the molecule `COc1ccc([Si](C)(C)[C@@H]2[C@@H](CCO)O[C@]3(C(=O)N(Cc4cccc(N5CCCCC5=O)c4)c4ccccc43)[C@H]2C)cc1`, the z-score in assay [1] was -0.994; in assay [2] it was 0.697 (inactive); in [3] it was -1.93 (inactive); in assay [5], 0.225 (inactive); in [6], 5.19 (inactive); in assay [7] it was 0.318 (inactive). In addition, the figures for the z-score in [8] and in [9] were 0.244 (inactive) and -0.439, respectively. Besides, the composite z-score is -1.75 (inactive) in [4] and 0.0623 in assay [10].

Turning to `Cc1ccc(S[C@]2(C(=O)NCCCN(C)C)CC(=O)N(C(C)C)[C@@H]2c2ccc(CO)cc2I)cc1`, the z-score is 0.533 in [1]; -3.52 (inactive) in assay [2]; -3.69 (inactive) in assay [3]; 0.668 (inactive) in assay [5]; -1.31 (inactive) in assay [6]; 0.847 (inactive) in [7]. The z-score in [8] was 1.52 (inactive); in assay [9], -2.67. In addition, the composite z-score was -0.0857 (inactive) in assay [4] and -0.145 in assay [10].

Turning to `COc1cc(CO)cc(I)c1O[C@H]1C=C(C(=O)NCCO)C[C@@H](N(CCc2cccc(F)c2)C(=O)CCC2CCCC2)[C@@H]1O`, the z-score in [1] is -1.69; in [2] it was -9.37 (active); in assay [3], -3.26 (inactive); in assay [5], 1.99 (inactive); in assay [6], 1.99 (inactive); in assay [7] it was -0.0338 (inactive). Further, the z-score in assay [8] is -0.177 (inactive); in assay [9] it was -4.07. For the same molecule, the composite z-score in [4] was -0.459 (inactive); in assay [10], 0.29.

Consider `CN1C(=O)C2C=CC(C(O)c3ccc(Br)cc3)N(Nc3ccccc3)C2C1=O` (stereo not given), for which the z-score in [1] was 0.0752; in [2], -0.348 (inactive); in assay [3] it was -0.26 (inactive); in assay [5] it was 0.434 (inactive); in assay [6] it was 0.732 (inactive); in [7], -0.398 (inactive). The z-score was -0.413 (inactive) in [8] and 0.296 in [9]. For the same molecule, the composite z-score in assay [4] was -0.125 (inactive); in [10], -0.0773.

Regarding `COc1c(C)cc(-c2cc3c(c(-c4ccccc4)n2)[Si](C(C)C)(C(C)C)O[C@H]3c2ccccc2)cc1C`, the z-score in [1] was -0.315; in [2], -0.0888 (inactive); in [3], -0.477 (inactive); in [5] it was 0.161 (inactive); in [6] it was -1.33 (inactive); in assay [7] it was -0.102 (inactive). The z-score in assay [8] is -0.446 (inactive); in assay [9], -0.327. Further, the composite z-score in [4] was -1.21 (inactive); in assay [10], -0.0186.

`C=C[C@H](C)[C@H](O)c1ccc(OCCO)cc1`: the z-score in [1] is 0.847; in assay [2], -1.4 (inactive); in assay [3], 0.867 (inactive); in assay [5] it was 0.261 (inactive); in assay [6] it was 0.349 (inactive); in assay [7], 0.74 (inactive). Besides, the z-score in [8] was 0.715 (inactive); in [9] it was -1.9. For the same molecule, the results for the composite z-score in assay [4] and in assay [10] were 0.257 (inactive) and -0.115, respectively.

On to `Cc1ccccc1/C=C/C=O`, for which the z-score was 0.779 in assay [1]; -1.94 (inactive) in assay [2]; 0.971 (inactive) in assay [3]; -0.0902 (inactive) in [5]; -0.412 (inactive) in [6]; 1.23 (inactive) in [7]. Moreover, the z-score is 1.45 (inactive) in [8] and 1.36 in [9]. Further, the composite z-score is -0.464 (inactive) in assay [4] and -0.141 in assay [10].

Turning to `O=C1NC(=O)C2C1C=CC(C(O)c1cccs1)N2Nc1ccccn1` (stereo not given), the z-score in [1] was -0.687; in [2], 0.0408 (inactive); in assay [3], -1.71 (inactive); in assay [5], 0.916 (inactive); in assay [6], 0.623 (inactive); in assay [7], -0.0795 (inactive). The z-score was 0.0691 (inactive) in assay [8] and 0.398 in assay [9]. Also, the composite z-score is 0.566 (inactive) in assay [4] and 0.174 in assay [10].

As for `CCN(CC)c1ccc(N2CC=CC34O[C@@H]5/C=C\CCCOC(=O)C5[C@H]3C(=O)N(CCCO)[C@@H]4C2=O)cc1` (stereo not given in full), the z-score in assay [1] was 0.434; in assay [2], 0.993 (inactive); in [3], 0.481 (inactive); in [5], 0.053 (inactive); in assay [6] it was -0.767 (inactive); in [7], -0.438 (inactive). Further, the z-score was -0.322 (inactive) in [8] and 0.566 in [9]. For the same molecule, the results for the composite z-score in assay [4] and in assay [10] were -0.423 (inactive) and 0.559, respectively.

On to `C=C(/C(=C/C[C@@H](OC(=O)c1ccncc1)c1ccc(CO)o1)c1cc(C(=O)OC)ccc1OC)C(C)C`, for which the z-score is -0.512 in assay [1]; -0.128 (inactive) in assay [2]; -0.51 (inactive) in assay [3]; 0.519 (inactive) in assay [5]; -0.0289 (inactive) in assay [6]; 0.885 (inactive) in [7]. In addition, the z-score in [8] is 0.64 (inactive); in assay [9] it was -0.533. For the same molecule, the composite z-score is -1.49 (inactive) in assay [4] and -0.187 in assay [10].

Consider `CN(C)CCCC[C@@H]1NC(=O)[C@@H]2C[C@H](C(=O)NCc3ccc(F)cc3)[C@H](c3cccc(OCCO)c3)N2C1=O`, for which the z-score in [1] was -0.487; in [2], -0.889 (inactive); in assay [3], 0.0458 (inactive); in assay [5], 0.199 (inactive); in assay [6], -0.889 (inactive); in assay [7], 0.797 (inactive). For the same molecule, the z-score in assay [8] is 0.83 (inactive); in assay [9], 0.293. Further, the composite z-score is -0.366 (inactive) in assay [4] and 0.0808 in assay [10].

Regarding `Cc1ccc(F)cc1S(=O)(=O)N[C@@H]1CCN(Cc2ccc(C(F)(F)F)cc2)C1`, the z-score in assay [1] is -0.29; in [2] it was -10.8 (active); in [3], -0.529 (inactive); in assay [5] it was -0.553 (inactive); in assay [6], 0.338 (inactive); in assay [7] it was 0.0136 (inactive). Also, the z-score in [8] was -1.2 (inactive); in assay [9], -0.979. For the same molecule, the composite z-score in [4] was -0.315 (inactive); in [10], -0.177.

Take `COc1ccc([Si](C)(C)[C@H]2[C@H](CC(=O)N3CCC[C@H]3CO)O[C@@]3(C(=O)N(Cc4cccc(N5CCC5=O)c4)c4ccccc43)[C@@H]2C)cc1`: the z-score in assay [1] is -1.26; in [2] it was 0.124 (inactive); in assay [3], -0.616 (inactive); in assay [5] it was 0.507 (inactive); in [6], 1.23 (inactive); in assay [7] it was 0.791 (inactive). Further, the z-score is 0.473 (inactive) in [8] and -0.826 in assay [9]. Further, the composite z-score in [4] is -7.33 (inactive); in assay [10], -0.152.
